Reference: PubChem BioAssay (Tox21)
Calls of active or inactive are those of the source. The call rests on the fitted dose curve; in most records, active means well fitted curve in the direction sought with a large enough effect in the repeat runs; inconclusive means weak or mixed curves; inactive means flat fitted curve, though single readings scatter.

assay: qHTS assay to test for compound auto fluorescence at 535 nm (green) in HEK293 cells (AID 720680); settings: green autofluorescence 485/535 nm; series mostly up to 91.3 µM; fluorescence, % of fluorescein: at the top concentration
On the % scale 0 is the no-effect control and ±100 the full control effect.

Row | Structure (SMILES) | fluorescence, % of fluorescein | outcome
1 | COc1nn(C(=O)NS(=O)(=O)c2ccccc2OC(F)(F)F)c(=O)n1C | -0.0233% (inactive) | 
2 | COC(C)(C)CCC[C@H](C)C/C=C/C(C)=C/C(=O)OC(C)C | 0.0805% (inactive) | 
3 | O=C1NCN(c2ccccc2)C12CCN(CCCOc1ccc(F)cc1)CC2 | 0.0389% [at 46 µM] (inactive) | 
4 | CCC(Cl)CCl (configuration not stated) | 0.06% (inactive) | 
5 | CCCC(=O)Cl | 0.008% (inactive) | 
6 | O=[Se]=O | 0.0788% [at 46 µM] (inactive) | 
7 | O=C(C(Cl)(Cl)Cl)C(Cl)(Cl)Cl | 0.0332% [at 95.7 µM] (inactive) | 
8 | CN(N=O)c1ccc([N+](=O)[O-])cc1 | 0.131% (inactive) | 
9 | CC(=O)NC1CCSC1=O (configuration not stated) |  | inactive
10 | ClP(Cl)(Cl)(Cl)Cl | -0.103% (inactive) | 
11 | O=Cc1ccc2c(c1)OCO2 | 0.0048% (inactive) | 
12 | O=S(=O)(O)C(F)(F)C(F)(F)C(F)(F)C(F)(F)F | -0.135% [at 95.7 µM] (inactive) | 
13 | CCn1cc[n+](C)c1 |  | inactive
14 | Oc1ccc(Cl)c(Cl)c1Cl | -0.0146% [at 95.7 µM] (inactive) | 
15 | O=[N+]([O-])c1ccc(F)c([N+](=O)[O-])c1 |  | inactive
16 | CNP(=O)(OC)Oc1ccc(C(C)(C)C)cc1Cl (configuration not stated) | -0.0069% (inactive) | 
17 | O=C(CBr)c1ccccc1 | 0.0245% (inactive) | 
18 | C=COC(C)=O | -0.0228% [at 95.7 µM] (inactive) | 
19 | CC1C(=O)C[C@]2(C(C)C)C[C@H]12 (some centres not stated) | 0.0129% (inactive) | 
20 | COc1nn(CSP(=S)(OC)OC)c(=O)s1 | 0.14% (inactive) | 
21 | CCc1ccc(C(=O)NN(C(=O)c2cc(C)cc(C)c2)C(C)(C)C)cc1 | -0.0143% (inactive) | 
22 | CCOP(O)OCC | -0.0155% (inactive) | 
23 | CCCCCCCCCCOC(=O)c1ccccc1C(=O)OCCCCCCCCCC | -0.0027% (inactive) | 
24 | CCCC(Cn1cncn1)c1ccc(Cl)cc1Cl (configuration not stated) | 0.0743% (inactive) | 
25 | CCOC(=O)COc1cc(-c2nn(C)c(OC(F)F)c2Cl)c(F)cc1Cl | -0.0239% (inactive) | 
26 | O=C(Nc1ccccc1)Nc1cnns1 | -0.0606% (inactive) | 
27 | CC(=O)[C@H]1CC[C@H]2[C@@H]3CC[C@H]4C[C@](C)(O)CC[C@]4(C)[C@H]3CC[C@]12C | 0.0451% [at 46 µM] (inactive) | 
